Screening results from PubChem BioAssay.
Only some compounds are listed: those with a hit (about 3.7% of all), similar ones and a draw of the others.
MazF activator – MazEF (E. coli) toxin RNase activation | 350,000 tested, 0.32% active | activation, % at 20 µM | FAM/BHQ RNA-DNA oligo cleavage fluorescence, 5 h | P0AE70; in the data active = activation above about 50%
Target sequence (P0AE70 whole entry, looked up): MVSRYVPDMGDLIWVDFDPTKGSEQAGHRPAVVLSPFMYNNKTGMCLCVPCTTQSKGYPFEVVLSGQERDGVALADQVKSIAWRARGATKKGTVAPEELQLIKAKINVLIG
BoNT-F LC inh – BoNT F light chain protease inhibition; Multiplex microsphere protease cleavage assay, flow cytometry; inhibition, % at 10 µM; 360,000 tested, 0.22% active; in the data active = inhibition above about 35%, passing the limit was not always enough; inconclusive = no clear call, values can overlap the other calls
Autofluor counter – flagged as autofluorescent in microsphere protease counterscreen. compound autofluorescence counterscreen, microsphere flow cytometry; active compounds read high. fluorescence intensity (test concentration not listed). 360,000 tested, 3.1% active; in the data active = fluorescence intensity above about 16000; inconclusive = no clear call, values can overlap the other calls
Anthrax LF inh2 – anthrax lethal factor protease inhibition; multiplex microsphere protease cleavage assay, LF; 360,000 tested, 0.12% active; inhibition, % at 10 µM
BoNT A protease – inhibitors of Botulinum neurotoxin A light chain protease. multiplex microsphere protease substrate cleavage, flow cytometry. inhibition, % at 10 µM. 360,000 tested, 0.17% active. AID 588499
Large screens that a line does not name were inactive. Rule as the data show it, unless noted: active = inhibition above about 30%; inconclusive = no clear call, values can overlap the other calls; inactive = below that.

COc1ccc(OC)c(C(=O)COC(=O)c2ccccc2O)c1	Autofluor counter 22401
Cc1cccc(S(=O)(=O)c2c(N)n(/N=C/c3ccco3)c3nc4ccccc4nc23)c1	Autofluor counter 22583
CN1CCc2ccccc2C1C1CCNCC1 (configuration not stated)	Autofluor counter 24213
O=C(NC(Cc1ccccc1)C(=O)O)c1ccc(S(=O)(=O)N2CCCCC2)cc1 (configuration not stated)	Autofluor counter 22876
C[C@@H]1CN([C@H](C)CO)C(=O)c2c(c3ccccc3n2C)-c2ccccc2CO[C@H]1CN(C)S(=O)(=O)c1cn(C)cn1	none
Nc1cc2c(cc1Cl)-c1ccc([N+](=O)[O-])cc1C2=NO	BoNT-F LC inh inconclusive, Autofluor counter inconclusive, Anthrax LF inh2 inconclusive, BoNT A protease inconclusive
COc1ccccc1C(=O)NC(=O)COC(=O)CNC(=O)c1ccccc1	BoNT-F LC inh inconclusive, Anthrax LF inh2 inconclusive, BoNT A protease inconclusive
COc1ccccc1-c1cccc([C@@H]2C[C@H]3[C@H](CON3C)CN2C)c1	none
O=C(CN(Cc1cccs1)C(=O)CN1C(=O)COc2ccccc21)NCc1ccco1	Autofluor counter 19004
Cc1ccc(CN(C)C(=O)c2ccc(S(=O)(=O)N(C)c3ccccc3)cc2)o1	none
C1CCN(c2nc3nonc3nc2N2CCCCC2)CC1	Autofluor counter 24347
Cc1cc(Br)ccc1NC(=O)CN1C(=O)C2CC=CCC2C1=O (configuration not stated)	none
Cc1ccnc(NS(=O)(=O)c2ccc(NC(=O)Cc3cccs3)cc2)n1	Autofluor counter 21122, BoNT A protease inconclusive
COCn1c(-c2cccc(Br)c2)nc2ccccc21	Autofluor counter 19656, BoNT A protease inconclusive
CCSc1nc(C2CC2)cc(-c2cccs2)c1C#N	none
CCS(=O)(=O)N1CCN(C(=O)COc2ccc(-c3ccccc3)cc2)CC1	Autofluor counter 22952
CCCNC(=O)c1cc(C2CCCN(S(=O)(=O)c3cccs3)C2)on1 (configuration not stated)	none (no result: MazF activator)
O=C(CCCc1nc(-c2ccccc2Cl)no1)NCc1cccnc1	none
CC1Cc2ccccc2N1C(=O)Cn1c(=O)cc(O)c2ccccc21 (configuration not stated)	Autofluor counter 24078, BoNT A protease inconclusive
CCOc1ccc(OCCNC2CCCC2)cc1	Autofluor counter 22478, BoNT A protease inconclusive
Clc1ccc(Cl)c(-c2nn3c(COc4ccccc4)nnc3s2)c1	none
CCN(CC)C(=O)C1=C(C)N(Cc2ccc(OC)cc2)C(=O)C(CC(=O)NCc2cccs2)C1 (configuration not stated)	none
Cc1ccccc1-n1c(=O)/c(=C\c2ccco2)s/c1=C(/C#N)C(=O)Nc1ccccc1	Autofluor counter 20678
COc1cccc(-c2cc3nc(NCc4ccccc4F)n(C)c(=O)c3s2)c1	none (no result: MazF activator)
COc1ccccc1NC(=O)/C(=N/OCc1ccc(F)cc1)C(C)=O	MazF activator 75
COC(=O)[C@]12CCCCC=C1N(Cc1ccco1)C(=O)[C@H](CC(=O)N1CCC(c3ccccc3)CC1)C2	none (no result: MazF activator)
Cc1ccccc1Cn1c(Cc2ccccc2)nc2ccccc21	Autofluor counter 24142, BoNT A protease inconclusive
CN(Cc1nc2ccccc2c(=O)[nH]1)C(=O)c1ccccc1OCc1ccc(Cl)cc1	none
COCCNC(=O)C1(C)CCCN(Cc2ccc3ccccc3c2Br)C1 (configuration not stated)	none (no result: MazF activator)
Cn1c(CSCc2ccc(Cl)c(Cl)c2)nnc1SCC(=O)Nc1nccs1	BoNT-F LC inh inconclusive
CCCCCCN1C[C@H](n2cc(C3CC3)nn2)[C@@H](O)C[C@@H]1c1ccc(OC)cc1	none
CSCCC(NC(=O)c1ccccc1)C(=O)NC1CC1 (configuration not stated)	Autofluor counter 23748, BoNT A protease inconclusive
O=[N+]([O-])c1cccnc1N1CCOCC1	Autofluor counter 19529, BoNT A protease inconclusive
Cc1ccc2c(c1)N(CCC(=O)NCCN1CCOCC1)C(=O)CO2	Autofluor counter 20041
COc1ccc(CN2CCN(CC(=O)Nc3ccccc3C(=O)NC3CC3)CC2)cc1F	BoNT-F LC inh inconclusive, Autofluor counter 19106
COc1ccc(C(C)n2c(C)c3c(C)nnc(C)c3c2C)cc1 (configuration not stated)	Autofluor counter 16371
CC(=O)OC[C@@H]1CN(Cc2ccccc2)C[C@H](n2cnc3c(NC4CCCC4)ncnc32)O1	none (no result: MazF activator)
